Bioassay records (PubChem BioAssay)
DT40 TDP1 no CPT: qHTS for Inhibitors of human tyrosyl-DNA phosphodiesterase 1 (TDP1): qHTS in cells in absence of CPT | DT40 Tdp1-/- hTDP1 cells, no CPT, ATP luminescence, 48 h | Potency, µM (titrated, usually from 46.2 µM), inactives show top-dose activity change, negative = growth inhibition, most hits filed as inhibitors | 420,000 compounds, 15% hits | AID 686978, 2013; note: % is set by controls: 0 for no effect and ±100 for the full control effect; nearly all actives have a fitted effect of over 55% in size
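No-CPT arm: Tdp1-/-;hTDP1 DT40 cells (400/well) plus compounds, incubated ≥48 hr at 37 °C. Readout CellTiter-Glo luminescence.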
HepG2 tox: qHTS for Inhibitors of TGF-b: Cytotox Counterscreen; HepG2 CAGA-GFP viability, ATP luminescence, 18 h; Potency, µM (top dose mostly 46.1 µM), for the others: at the top dose activity change, negative = cytotoxicity, actives largely listed as cytotoxic; 410,000 compounds, 0.76% hits; AID 588856, 2011
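CellTiter-Glo luminescence gave cytotoxicity after 18 hours at 37 degrees C. The cells were HepG2 CAGA-GFP in 1% FBS DMEM, stimulated with 500 pg/mL TGF-beta after compound addition. %Activity was normalised to no-cell wells (complete cell-killing) and DMSO (no toxicity), and curves were fitted and classified.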
TGFb inhibitor: qHTS for Inhibitors of TGF-b | HepG2 CAGA-GFP TGF-b/SMAD3 reporter, GFP fluorescence, 18 h; TGF-beta stimulated, 500 pg/mL final | 410,000 compounds, 1.2% hits | Potency, µM (titrated, usually from 46.1 µM), without a hit: at the highest dose activity, negative = inhibition, actives largely listed as inhibitors; note: % is set by controls: 0 for no effect and ±100 for the full control effect; nearly all actives have a fitted effect of over 65% in size
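Per well, imaged GFP fluorescence of HEPG2 CAGA-GFP cells gives the signal; cells get compound, then TGF-beta (500 pg/mL final), 18 h at 37 degrees C; %Activity versus -TGF-beta and +DMSO controls.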
HT1080-NT tox: qHTS for induction of synthetic lethality in tumor cells producing 2HG: qHTS for the HT-1080-NT fibrosarcoma cell line; HT-1080-NT fibrosarcoma viability, CellTiter-Glo ATP luminescence, 48 h; Potency, µM (top dose mostly 46.1 µM), inactives show at the top dose activity, negative = less viability, hits mostly cytotoxic; 360,000 compounds, 1.6% hits;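 note: NT is the 2HG producing partner of a matched IDH1 knockdown line; 0% = DMSO-treated cells and -100% = media-only wells without cells; nearly all actives have a fitted effect of over 55% in size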
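750 cells/well, RPMI + 5% FBS; 2 h settle, compound pin-transfer, 48 h at 37 degrees C. CellTiter-Glo 10 min RT, luminescence. Normalized to DMSO and media-only wells.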
DT40 TDP1 CPT: qHTS for Inhibitors of human tyrosyl-DNA phosphodiesterase 1 (TDP1): qHTS in cells in presence of CPT; chicken DT40 Tdp1-/-;hTDP1 cells + 20 nM CPT, ATP luminescence, 48 h; 420,000 compounds, 12% hits; Potency, µM (top dose mostly 46.2 µM), without a hit: top-dose activity change, negative = growth inhibition, actives largely listed as inhibitors; note: % is set by controls: 0 for no effect and ±100 for the full control effect; nearly all actives have a fitted effect of over 55% in size
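Chicken DT40 Tdp1-/- cells complemented with human TDP1, 400 cells/well, exposed to compounds plus 20 nM camptothecin for at least 48 h at 37 C; viability read as ATP content by CellTiter-Glo luminescence.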
HT1080 IDH1KD tx: qHTS for induction of synthetic lethality in tumor cells producing 2HG: qHTS for the HT-1080-IDH1KD cell line | 360,000 compounds, 2% hits | AID 686971, 2013 | Potency, µM (titrated, usually from 46.1 µM), for inactives: top-dose activity, negative = toxicity, usual class: cytotoxic | HT-1080 IDH1 knockdown viability, ATP luminescence, 48 h;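 note: 0% = DMSO wells and -100% = cell-free medium wells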
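Knockdown cells (IDH1KD HT-1080) received compounds 2 h after plating at 750 cells/well and were kept 48 h at 37 °C in 5% FBS RPMI. A CellTiter-Glo luminescence read gave % activity for curve fitting.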
Active calls of the source: *; ? = inconclusive; · = not tested or not shown; [ ] = another dose, or the depositor's remark. This is a sample that favours compounds with a hit; in the whole collection about 17% have one here. Calls come from the whole dose curve; as a rule, active = well fitted curve in the direction sought with a large enough effect; inconclusive = small, poorly fitted or top-dose-only effect, or another doubt; inactive = no such curve, though single readings can be large; an effect the other way counts as inactive or inconclusive. Potency is the fitted concentration of half-maximal effect.

SMILES | DT40 TDP1 no CPT | HepG2 tox | TGFb inhibitor | HT1080-NT tox | DT40 TDP1 CPT | HT1080 IDH1KD tx
O=C(Nc1cc2ccc(O)cc2oc1=O)c1ccc(F)cc1 | ? | -32.3% | 13.5% | · | -12.4% | ·
COc1ccc2nc(SCC(=O)NC3CCCC3)c(C)cc2c1 | 16.4µM* | 0.1% | ? | ? | 16.4µM* | 5.8µM*
CCOc1ccc(NCc2cccn2-c2nnc(N3CCC(C(=O)NCc4cccc(OC)c4)CC3)s2)cc1 | 6.51µM* | -17.7% | · | · | ? | ·
Cc1ccc2nc(-c3cccc(Cl)c3)c(Cc3ccccc3)n2c1 | 16.4µM* | · | · | 3.3% | 20.6µM* | -9.9%
COc1ccc(OC)c(Nc2ncnc3ccccc23)c1 | -26.8% | 9.3% | -4.0% | -2.8% | -20.7% | -2.3%
COc1cc(NC(=O)Nc2ccccc2OC)c(OC)cc1NC(=O)CN1CCCCC1 | ? | 3.9% | 4.7% | -13.7% | ? | -15.3%
COc1ccc(N(CC(=O)Nc2ccccc2Cl)S(=O)(=O)c2ccc(C)cc2)cc1OC | -13.5% | -41.8% | -21.8% | -4.1% | -19.8% | -6.7%
Cc1ccc([C@@H]2C[C@H]3[C@@H](CN2S(=O)(=O)c2ccc(Cl)cc2)C(=O)C[C@@H](c2ccc(C)cc2)N3S(=O)(=O)c2ccc(Cl)cc2)cc1 | 1.8% | -9.4% | 3.0% | 7.4% | -6.2% | -0.2%
c1cc2c3c(cccc3c1)NC1(CCCCCC1)N2 | 11.6µM* | -28.6% | 23.4% | -5.8% | ? | -1.4%
CCOC(=O)Nc1oc2ccccc2c(=O)c1C | -5.1% | -5.3% | 13.1% | 11.7% | -0.2% | 7.2%
CCCCc1c(-c2ccccc2OC)ncn1Cc1ccc(-c2ccccc2)cc1 | 20.6µM* | · | · | ? | 14.6µM* | ?
c1ccc(Nc2ccnc(Nc3ccccc3)n2)cc1 | 20.6µM* | -29.4% | ? | -28.1% | ? | ?
CC(=O)c1ccc(OCC(=O)N(C2CCCCC2)C2CCS(=O)(=O)C2)cc1 (stereo not drawn) | 6.3% | 6.8% | ? | 6.0% | 4.9% | 3.8%
O=c1cnc2cncnc2n1Cc1ccccc1 | 7.31µM* | · | · | · | 5.8µM* | ·
COc1ccc(NC(=O)c2cc(C3CCCCN3C(=O)c3cccs3)on2)c(C)c1 (stereo not drawn) | 20.6µM* | -3.7% | -2.7% | 9.7% | 20.6µM* | -1.1%
CSc1ncccc1C(=O)Nc1ccc2nc(C)sc2c1 | -2.5% | -4.1% | -17.8% | 29.9% | -23.2% | 15.2%
O=C(NC(=S)N1CCN(Cc2ccc3c(c2)OCO3)CC1)c1cccc(Br)c1 | 14.6µM* | -27.3% | ? | -0.2% | 16.4µM* | -18.6%
COc1ccc(/C=N\NC(=O)C2COc3ccccc3O2)cc1O (stereo not drawn) | ? | -35.6% | -13.7% | 14.6µM* | 14.6µM* | 11.6µM*
Cc1cc(C)n(CCCNC(=O)C(C)(C)Oc2ccc(Cl)cc2)n1 | ? | -9.8% | 1.2% | -1.4% | -17.8% | -1.5%
Cc1ccc(S(=O)(=O)NNC(=O)c2sc(=S)n(C)c2C)cc1 | -6.5% | 3.3% | 11.6% | -9.0% | -16.3% | -16.5%
CC(=O)c1cccc(NC(=O)CSc2nc3ccccc3c(=O)n2CCCN2CCOCC2)c1 | ? | -19.2% | 22.2% | -15.1% | -20.8% | 0.0%
CN(C)c1cccc(N(C)C)c1CNC(=O)NC(=O)c1c(F)cccc1F | ? | -29.7% | ? | ? | ? | -1.0%
COc1ccc(C(=O)NC(CO)c2nnc(SCc3ccc(Cl)c(Cl)c3)n2C)cc1 (stereo not drawn) | ? | -14.1% | -13.0% | -22.3% | -14.5% | -16.8%
CCC(OC(=O)C(C)N1C(=O)C(=O)c2ccccc21)C(=O)Nc1ccccc1OC (stereo not drawn) | 5.8µM* | -4.5% | -21.7% | -15.3% | 4.61µM* | -4.9%
COc1cc2nc(N(C)C)c(CNCc3nonc3C)cc2c(OC)c1OC | -13.4% | · | · | · | 4.8%[9.04 µM] | ·
SMILES | DT40 TDP1 no CPT | HepG2 tox | TGFb inhibitor | HT1080-NT tox | DT40 TDP1 CPT | HT1080 IDH1KD tx
COc1ccccc1N(CCC#N)C(=O)CSc1nnc2ccccn12 | 1.3% | 6.0% | 12.3% | 2.2% | 9.7% | 8.1%
COc1ccc(/C=N/Nc2cc(C)nc(N3CCOCC3)n2)cc1 | ? | -72.6% | 0.0% | -0.9% | -7.9% | 0.6%
COc1ccc(S(=O)(=O)Nc2cccc(N(C)S(C)(=O)=O)c2)cc1Br | 20.6µM* | 4.5% | ? | 1.3% | ? | -1.0%
CSc1nn(Cc2ccc(C)cc2)c(N)c1S(=O)(=O)c1ccccc1 | 23.1µM* | -32.9% | ? | · | 20.6µM* | ·
O/N=C/c1ccccc1Oc1ccc(Cl)cc1 | 16.4µM* | -33.1% | ? | -8.6% | ? | -8.1%
CCc1cc(C(=O)N2CCOc3ccc(CN4CCN(Cc5ccccn5)CC4)cc3C2)no1 | -16.5% | · | · | · | 1.5%[9.04 µM] | ·
COc1ccc(CCN2CN(S(=O)(=O)c3ccc(OC)cc3)c3nc4ccccc4nc32)cc1 | ? | -11.4% | -13.9% | -3.1% | ? | -8.4%
CCOc1cc(CNCCCN2CCOCC2)cc(Br)c1OCc1ccccc1Cl | 4.61µM* | -93.5% | 14.1µM* | 7.31µM* | 3.66µM* | 8.2µM*
CN(C)c1ccc(/C=C2\CCCCC2=O)cc1 | ? | -26.1% | -4.5% | 9.7% | 20µM* | 16.4%
COc1cc(NC(=O)c2cc(Br)cc(C)c2OC)ccc1NC(=O)C(C)C | 23.1µM* | 1.4% | -1.8% | -0.8% | ? | -24.7%
CCOC(=O)c1[nH]c2ccc(Br)cc2c1NC(=O)CCN1CCC(C(=O)OCC)CC1 | 16.4µM* | 0.3% | 0.0% | -22.0% | 20.6µM* | -15.7%
